# Test results published in the supplement of paper PMC9925115.
# Where a name gives a salt, the structure may show the parent alone.
# System: FLX1 + dox-induced PRKAR1A G325D
# Experiment: difference in log2 fold change of viability vs plate median (dox-induced PRKAR1A G325D minus uninduced); higher = compound less effective when PKA is inhibited
# Settings: concentration: not stated (2 or 5 uM); 5 days
# Description: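 For each plate a log2 fold change vs the plate median was derived, and the values without dox were subtracted from those with dox, averaged over three biological replicates.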
row,Structure (SMILES),difference in log2 fold change of viability
1,O=C(NCc1cccc(O)c1)Nc1nc(-c2ccncc2)cs1,-0.0799
2,CCn1c(-c2nonc2N)nc2c(C#CC(C)(C)O)ncc(OC[C@H]3CCCNC3)c21,0.00672
3,Nc1ccc(-c2ccc3ncc4ccc(=O)n(-c5cccc(C(F)(F)F)c5)c4c3c2)cn1 [Torin 2],0.605
4,COc1cc(Nc2ncc(F)c(Nc3ccc4c(n3)NC(=O)C(C)(C)O4)n2)cc(OC)c1OC,-0.353
5,Cc1cc(C)c(/C=C2\C(=O)Nc3ccccc32)[nH]1 [Semaxanib (SU5416)],0.256
6,CCn1c(=O)c(-c2ccc(-c3cncs3)cc2Cl)cc2cnc(Nc3ccc(N4CCN(C)CC4)cc3)nc21,-0.943
7,CCc1cncnc1N1CCN(Cc2nc3ccc(C(F)(F)F)cc3[nH]2)CC1,-1.55
8,CC[C@@H]1C(=O)N(C)c2cnc(Nc3ccc(C(=O)NC4CCN(C)CC4)cc3OC)nc2N1C1CCCC1,0.0323
9,O=C(NC1CCNCC1)c1n[nH]cc1NC(=O)c1c(Cl)cccc1Cl,0.272
10,CS(=O)(=O)c1cccc(CNc2nc(Nc3ccc4c(c3)CCC(=O)N4)ncc2C(F)(F)F)c1,-0.0481
11,Cc1ccc(C(=O)Nc2cccc(C(F)(F)F)c2)cc1Nc1nc(-c2cccnc2)nc2c1cnn2C,0.868
12,CC(C)(O)CC(=O)NCCn1ccc2ncnc(Nc3ccc(Oc4cccc(C(F)(F)F)c4)c(Cl)c3)c21,-0.173
13,CN1CCN(c2nc(C3=C(c4c[nH]c5ccccc45)C(=O)NC3=O)c3ccccc3n2)CC1 [Sotrastaurin],-0.157
14,COc1ccc2c(Oc3ccc(NC(=O)c4c(C)n(CC(C)(C)O)n(-c5ccccc5)c4=O)nc3)ccnc2c1,0.00712
15,Cn1cc(C2=C(c3ccc(Cl)cc3Cl)C(=O)NC2=O)c2ccccc21,0.189
16,CCS(=O)(=O)c1cccc(-c2cc(C(=O)NC3CCN(C)CC3)c(C)c3[nH]c4ncc(C)cc4c23)c1,-0.102
17,COc1cc2nccc(Oc3ccc(NC(=O)C4(C(=O)Nc5ccc(F)cc5)CC4)cc3)c2cc1OC [Cabozantinib malate (XL184)],-0.77
18,C=CC(=O)Nc1cccc(Nc2nc(Nc3ccc(OCCOC)cc3)ncc2F)c1,-0.726
19,CNC(=O)c1nn(C)c2c1C(C)(C)Cc1cnc(Nc3ccc(N4CCN(C)CC4)cc3)nc1-2,0.64
20,CN(C)CCCn1cc(C2=C(c3c[nH]c4ccccc34)C(=O)NC2=O)c2ccccc21,-0.243

row,Structure (SMILES),difference in log2 fold change of viability
1,CO[C@H]1C[C@@H]2CC[C@@H](C)[C@@](O)(O2)C(=O)C(=O)N2CCCC[C@H]2C(=O)O[C@H]([C@H](C)C[C@@H]2CC[C@H](n3cnnn3)[C@H](OC)C2)CC(=O)[C@H](C)/C=C(\C)[C@@H](O)[C@@H](OC)C(=O)[C@H](C)C[C@H](C)/C=C/C=C/C=C/1C [Zotarolimus(ABT-578)],0.358
2,O=C(NOCC1CC1)c1ccc(F)c(F)c1Nc1ccc(I)cc1Cl,0.453
3,C=CC(=O)Nc1cccc(Nc2nc(Nc3ccc(Oc4ccnc(C(=O)NC)c4)cc3)ncc2F)c1,-0.452
4,CC(C)(C)NS(=O)(=O)c1cncc(-c2cc(F)c3nc(N)nn3c2)c1,-0.0394
5,O=C(c1ccc(Nc2nccc(-c3cc4ccccc4s3)n2)cc1)N1CCC(N2CCCC2)CC1 [IKK-16 (IKK Inhibitor VII)],0.096
6,"CO[C@H]1C[C@@H]2CC[C@@H](C)[C@@](O)(O2)C(=O)C(=O)N2CCCC[C@H]2C(=O)O[C@H]([C@H](C)C[C@@H]2CC[C@@H](OP(C)(C)=O)[C@H](OC)C2)CC(=O)[C@H](C)/C=C(\C)[C@@H](O)[C@@H](OC)C(=O)[C@H](C)C[C@H](C)/C=C/C=C/C=C/1C [Ridaforolimus (Deforolimus, MK-8669)]",0.419
7,CC(C)NC[C@@H](C(=O)N1CCN(c2ncnc3c2[C@H](C)C[C@H]3O)CC1)c1ccc(Cl)cc1 [Ipatasertib (GDC-0068)],0.54
8,CC(C)(C)c1cc(NC(=O)Nc2ccc(-c3cn4c(n3)sc3cc(OCCN5CCOCC5)ccc34)cc2)no1 [Quizartinib (AC220)],0.254
9,COc1cc(N2CCC(N(C)C)CC2)ccc1Nc1ncc(Cl)c(Nc2ccccc2P(C)(C)=O)n1,-1.41
10,COc1cc(Nc2c(C#N)cnc3cc(OCCCN4CCN(C)CC4)c(OC)cc23)c(Cl)cc1Cl [Bosutinib (SKI-606)],-0.235
11,O=C(Nc1cccc(Cl)c1)Nc1ncc(CCNc2ncnc3ccsc23)s1 [SNS-314 Mesylate],-0.153
12,CS(=O)(=O)CCNCc1ccc(-c2ccc3ncnc(Nc4ccc(OCc5cccc(F)c5)c(Cl)c4)c3c2)o1 [Lapatinib],0.129
13,CCc1cnn2c(NCc3ccc[n+]([O-])c3)cc(N3CCCC[C@H]3CCO)nc12,0.265
14,OCCn1cc(-c2cnc3nnn(Cc4ccc5ncccc5c4)c3n2)cn1,-0.172
15,C=CCc1ccc(O)c(-c2ccc(O)c(CC=C)c2)c1 [Honokiol],-1.37
16,CN(C)Cc1cccc(N/C(=C2\C(=O)Nc3cc(C(N)=O)ccc32)c2ccccc2)c1,-0.409
17,Cc1ccc(Nc2nccc(N(C)c3ccc4c(C)n(C)nc4c3)n2)cc1S(N)(=O)=O,-0.0987
18,Oc1ccc(Nc2nc(-c3ccc(Cl)cc3)cs2)cc1,-0.56
19,S=C(NCc1ccc2c(c1)OCO2)N1CCN(c2ncnc3c2oc2ccccc23)CC1 [Amuvatinib (MP-470)],0.22
